# Measurements as given in the supplement of paper PMC8728848.
# This excerpt belongs to a sample that is enriched for the strongest signals.
# B1: Als1 (Candida albicans), P46590 (protein)
# chain: KTITGVFDSFNSLTWSNAANYAFKGPGYPTWNAVLGWSLDGTSANPGDTFTLNMPCVFKYTTSQTSVDLTADGVKYATCQFYSGEEFTTFSTLTCTVNDALKSSIKAFGTVTLPIAFNVGGTGSSTDLEDSKCFTAGTNTVTFNDGDKDISIDVEFEKSTVDPSGYLYASRVMPSLNKVTTLFVAPQCENGYTSGTMGFSSSNGDVAIDCSNIHIGITKGLNDWNYPVSSESFSYTKTCTSNGIQIKYQNVPAGYRPFIDAYISATDVNQYTLAYTNDYTCAGSRLQSKPFTLRWTGYKNSDAGSNGIVIVATTRTVTDSTTAVTTLPFNPSVDKTKTIEILQPIPTTTITTSYVGVTTSYLTKTAPIGETATVIVDVPYHTTTTVTSEWTGTITTTTTRTNPTDSIDTVVVQVP
# How the values were obtained:
# Experiment in all cases: glycan array binding signal (z-score within array); higher = stronger binding
# Conditions in all cases: glycan notation: IUPAC condensed, linker removed
# [1] = molecular target: Fuc(a1-2)Gal(b1-3)GalNAc(b1-3)Gal
# How it was run: (§1)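 Glycan array binding is given as a within-array Z-score, which can be read as non-binding when negative. The arrays, 3228 of them, came from the Consortium for Functional Glycomics database and were retained only where the protein sequence was available. Z-scores were averaged across arrays of the same protein sequence at different concentrations or buffers and across linkers.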
# Fuc(a1-2)Gal(b1-3)GlcNAc = molecular target: Fuc(a1-2)Gal(b1-3)GlcNAc
# How it was run: as §1
# [2] = molecular target: Fuc(a1-2)Gal(b1-4)GlcNAc(b1-2)Man(a1-3)[Fuc(a1-2)Gal(b1-4)GlcNAc(b1-2)Man(a1-6)]Man(b1-4)GlcNAc(b1-4)[Fuc(a1-6)]GlcNAc
# How it was run: as §1
# [3] = molecular target: Fuc(a1-2)Gal6S(b1-4)Glc6S
# How it was run: as §1
# [4] = molecular target: Fuc(a1-2)[Gal(a1-3)]Gal(b1-3)GalNAc(b1-3)Gal(a1-4)Gal(b1-4)Glc
# How it was run: as §1
# [5] = molecular target: Fuc(a1-2)[Gal(a1-3)]Gal(b1-4)[Fuc(a1-3)]Glc
# How it was run: as §1
# [6] = molecular target: Fuc(a1-2)[GalNAc(a1-3)]Gal(b1-3)GlcNAc(b1-2)Man(a1-3)[Fuc(a1-2)[GalNAc(a1-3)]Gal(b1-3)GlcNAc(b1-2)Man(a1-6)]Man(b1-4)GlcNAc(b1-4)[Fuc(a1-6)]GlcNAc
# How it was run: as §1
# [7] = molecular target: Fuc(a1-2)[GalNAc(a1-3)]Gal(b1-4)GlcNAc(b1-2)Man
# How it was run: as §1
# [8] = molecular target: Fuc(a1-3)[Gal(b1-4)]Glc6S
# How it was run: as §1
# [9] = molecular target: Fuc(a1-3)[Gal(b1-4)]GlcNAc(b1-2)Man(a1-3)[Fuc(a1-3)[Gal(b1-4)]GlcNAc(b1-2)Man(a1-6)]Man(b1-4)GlcNAc(b1-4)GlcNAc
# How it was run: as §1
# [10] = molecular target: Fuc(a1-3)[Gal(b1-4)]GlcNAc(b1-2)Man(a1-3)[Fuc(a1-3)[Gal(b1-4)]GlcNAc(b1-2)Man(a1-6)]Man(b1-4)GlcNAc(b1-4)[Fuc(a1-6)]GlcNAc
# How it was run: as §1
# Gal(a1-3)Gal(b1-4)Glc = molecular target: Gal(a1-3)Gal(b1-4)Glc
# How it was run: as §1
# Gal(a1-3)GalNAc = molecular target: Gal(a1-3)GalNAc
# How it was run: as §1
# Gal(a1-4)Gal(b1-4)GlcNAc = molecular target: Gal(a1-4)Gal(b1-4)GlcNAc
# How it was run: as §1
# Gal(b1-3)Gal = molecular target: Gal(b1-3)Gal
# How it was run: as §1
# [11] = molecular target: Gal(b1-3)GlcNAc(a1-3)Gal(b1-4)GlcNAc
# How it was run: as §1
# Gal(b1-3)GlcNAc(b1-2)Man = molecular target: Gal(b1-3)GlcNAc(b1-2)Man
# How it was run: as §1
# [12] = molecular target: Gal(b1-3)GlcNAc(b1-3)GalNAc
# How it was run: as §1
# [13] = molecular target: Gal(b1-4)GalNAc(b1-3)[Fuc(a1-2)]Gal(b1-4)GlcNAc
# How it was run: as §1
# [14] = molecular target: Gal(b1-4)GlcNAc(b1-2)Man(a1-3)[GlcNAc(b1-4)][Gal(b1-4)GlcNAc(b1-2)Man(a1-6)]Man(b1-4)GlcNAc(b1-4)GlcNAc
# How it was run: as §1
# [15] = molecular target: Gal(b1-4)GlcNAc(b1-2)[Gal(b1-4)GlcNAc(b1-6)]Man(a1-6)[Gal(b1-4)GlcNAc(b1-2)Man(a1-3)]Man(b1-4)GlcNAc(b1-4)GlcNAc
# How it was run: as §1
# [16] = molecular target: Gal(b1-4)GlcNAc(b1-3)Gal(b1-4)GlcNAc(b1-2)Man(a1-3)[Gal(b1-4)GlcNAc(b1-3)Gal(b1-4)GlcNAc(b1-2)Man(a1-6)]Man(b1-4)GlcNAc(b1-4)GlcNAc
# How it was run: as §1
# Gal(b1-6)Gal = molecular target: Gal(b1-6)Gal
# How it was run: as §1
# Gal3S6S(b1-4)GlcNAc6S = molecular target: Gal3S6S(b1-4)GlcNAc6S
# How it was run: as §1
# Gal4S(b1-4)GlcNAc = molecular target: Gal4S(b1-4)GlcNAc
# How it was run: as §1
# [17] = molecular target: GlcA3S(b1-3)Gal(b1-4)GlcNAc(b1-2)Man
# How it was run: as §1
# GlcNAc(b1-3)Gal = molecular target: GlcNAc(b1-3)Gal
# How it was run: as §1
# [18] = molecular target: GlcNAc(b1-3)Gal(b1-4)GlcNAc(b1-2)Man(a1-3)[GlcNAc(b1-3)Gal(b1-4)GlcNAc(b1-2)Man(a1-6)]Man(b1-4)GlcNAc(b1-4)[Fuc(a1-6)]GlcNAc
# How it was run: as §1
# [19] = molecular target: GlcNAc(b1-3)Gal(b1-4)GlcNAc(b1-2)[GlcNAc(b1-3)Gal(b1-4)GlcNAc(b1-6)]Man(a1-6)[GlcNAc(b1-3)Gal(b1-4)GlcNAc(b1-2)Man(a1-3)]Man(b1-4)GlcNAc(b1-4)GlcNAc
# How it was run: as §1
# GlcNAc(b1-3)Man = molecular target: GlcNAc(b1-3)Man
# How it was run: as §1
# [20] = molecular target: GlcNAc(b1-3)[GlcNAc(b1-6)]Gal(b1-4)GlcNAc
# How it was run: as §1
# [21] = molecular target: Man(a1-2)Man(a1-2)Man(a1-6)[Man(a1-3)]Man
# How it was run: as §1
# [22] = molecular target: Man(a1-3)[Man(a1-6)]Man(a1-6)[Man(a1-3)]Man
# How it was run: as §1
# [23] = molecular target: Neu5Ac(a2-3)Gal(b1-3)GlcNAc(b1-3)Gal(b1-4)GlcNAc
# How it was run: as §1
# [24] = molecular target: Neu5Ac(a2-3)Gal(b1-3)GlcNAc(b1-4)Gal(b1-4)Glc
# How it was run: as §1
# [25] = molecular target: Neu5Ac(a2-3)Gal(b1-3)[Fuc(a1-4)]GlcNAc(b1-3)Gal(b1-4)[Fuc(a1-3)]GlcNAc
# How it was run: as §1
# [26] = molecular target: Neu5Ac(a2-3)Gal(b1-4)GlcNAc(b1-3)Gal
# How it was run: as §1
# [27] = molecular target: Neu5Ac(a2-3)Gal(b1-4)GlcNAc(b1-3)Gal(b1-4)GlcNAc(b1-3)Gal(b1-4)GlcNAc(b1-2)Man(a1-3)[Neu5Ac(a2-3)Gal(b1-4)GlcNAc(b1-3)Gal(b1-4)GlcNAc(b1-3)Gal(b1-4)GlcNAc(b1-2)Man(a1-6)]GalNAc
# How it was run: as §1
# [28] = molecular target: Neu5Ac(a2-3)Gal(b1-4)[Fuc(a1-3)]GlcNAc(b1-6)[Neu5Ac(a2-3)Gal(b1-3)]GalNAc
# How it was run: as §1
# [29] = molecular target: Neu5Ac(a2-3)[GalNAc(b1-4)]Gal(b1-4)Glc
# How it was run: as §1
# [30] = molecular target: Neu5Ac(a2-6)Gal(b1-4)GlcNAc(b1-3)Gal(b1-4)GlcNAc(b1-6)[Gal(b1-3)]GalNAc
# How it was run: as §1
# Neu5Ac(a2-8)Neu5Ac = molecular target: Neu5Ac(a2-8)Neu5Ac
# How it was run: as §1
# [31] = molecular target: Neu5Ac(a2-8)Neu5Ac(a2-3)Gal(b1-3)GalNAc(b1-4)[Neu5Ac(a2-3)]Gal(b1-4)Glc
# How it was run: as §1
# [32] = molecular target: Neu5Ac(a2-8)Neu5Ac(a2-8)Neu5Ac(a2-3)Gal(b1-4)Glc
# How it was run: as §1
# [33] = molecular target: Neu5Ac(a2-8)Neu5Gc(a2-3)Gal(b1-4)GlcNAc
# How it was run: as §1
# [34] = molecular target: Neu5Gc(a2-8)Neu5Ac(a2-3)Gal(b1-4)GlcNAc
# How it was run: as §1
binder,measurement,setting,value
B1,glycan array binding signal (z-score),[1],3.32
same,glycan array binding signal (z-score),Fuc(a1-2)Gal(b1-3)GlcNAc,-0.524
same,glycan array binding signal (z-score),[2],1.97
same,glycan array binding signal (z-score),[3],-0.25
same,glycan array binding signal (z-score),[4],-0.049
same,glycan array binding signal (z-score),[5],0.021
same,glycan array binding signal (z-score),[6],-0.413
same,glycan array binding signal (z-score),[7],-0.488
same,glycan array binding signal (z-score),[8],3.38
same,glycan array binding signal (z-score),[9],0.227
same,glycan array binding signal (z-score),[10],0.146
same,glycan array binding signal (z-score),Gal(a1-3)Gal(b1-4)Glc,-0.664
same,glycan array binding signal (z-score),Gal(a1-3)GalNAc,-0.407
same,glycan array binding signal (z-score),Gal(a1-4)Gal(b1-4)GlcNAc,-0.303
same,glycan array binding signal (z-score),Gal(b1-3)Gal,-0.458
same,glycan array binding signal (z-score),[11],-0.432
same,glycan array binding signal (z-score),Gal(b1-3)GlcNAc(b1-2)Man,0.092
same,glycan array binding signal (z-score),[12],-0.05
same,glycan array binding signal (z-score),[13],-0.644
same,glycan array binding signal (z-score),[14],8.37
same,glycan array binding signal (z-score),[15],7.7
same,glycan array binding signal (z-score),[16],4.19
same,glycan array binding signal (z-score),Gal(b1-6)Gal,-0.739
same,glycan array binding signal (z-score),Gal3S6S(b1-4)GlcNAc6S,3.22
same,glycan array binding signal (z-score),Gal4S(b1-4)GlcNAc,0.401
same,glycan array binding signal (z-score),[17],-0.192
same,glycan array binding signal (z-score),GlcNAc(b1-3)Gal,4.47
same,glycan array binding signal (z-score),[18],-0.201
same,glycan array binding signal (z-score),[19],4.37
same,glycan array binding signal (z-score),GlcNAc(b1-3)Man,-0.282
same,glycan array binding signal (z-score),[20],-0.361
same,glycan array binding signal (z-score),[21],-0.553
same,glycan array binding signal (z-score),[22],1.09
same,glycan array binding signal (z-score),[23],-0.473
same,glycan array binding signal (z-score),[24],4.25
same,glycan array binding signal (z-score),[25],-0.015
same,glycan array binding signal (z-score),[26],-0.274
same,glycan array binding signal (z-score),[27],3.84
same,glycan array binding signal (z-score),[28],2.16
same,glycan array binding signal (z-score),[29],-0.291
same,glycan array binding signal (z-score),[30],-0.05
same,glycan array binding signal (z-score),Neu5Ac(a2-8)Neu5Ac,-0.045
same,glycan array binding signal (z-score),[31],-0.627
same,glycan array binding signal (z-score),[32],-0.083
same,glycan array binding signal (z-score),[33],-0.049
same,glycan array binding signal (z-score),[34],4.63
